Screening data (PubChem)
FAS TE block = inhibitors of human fatty acid synthase thioesterase domain; inhibition, % at 15 µM; 360,000 tested, 0.67% active; recombinant FAS-TE, OMFH fluorogenic substrate, fluorescence endpoint; P49327;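 active = compounds whose normalised, plate-corrected inhibition of enzyme fluorescence in the single-dose primary screen is 50% or more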;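 note: 0% = DMSO with enzyme and 100% = substrate without enzyme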
Target sequence (P49327 whole entry, looked up, the tested form may be a part): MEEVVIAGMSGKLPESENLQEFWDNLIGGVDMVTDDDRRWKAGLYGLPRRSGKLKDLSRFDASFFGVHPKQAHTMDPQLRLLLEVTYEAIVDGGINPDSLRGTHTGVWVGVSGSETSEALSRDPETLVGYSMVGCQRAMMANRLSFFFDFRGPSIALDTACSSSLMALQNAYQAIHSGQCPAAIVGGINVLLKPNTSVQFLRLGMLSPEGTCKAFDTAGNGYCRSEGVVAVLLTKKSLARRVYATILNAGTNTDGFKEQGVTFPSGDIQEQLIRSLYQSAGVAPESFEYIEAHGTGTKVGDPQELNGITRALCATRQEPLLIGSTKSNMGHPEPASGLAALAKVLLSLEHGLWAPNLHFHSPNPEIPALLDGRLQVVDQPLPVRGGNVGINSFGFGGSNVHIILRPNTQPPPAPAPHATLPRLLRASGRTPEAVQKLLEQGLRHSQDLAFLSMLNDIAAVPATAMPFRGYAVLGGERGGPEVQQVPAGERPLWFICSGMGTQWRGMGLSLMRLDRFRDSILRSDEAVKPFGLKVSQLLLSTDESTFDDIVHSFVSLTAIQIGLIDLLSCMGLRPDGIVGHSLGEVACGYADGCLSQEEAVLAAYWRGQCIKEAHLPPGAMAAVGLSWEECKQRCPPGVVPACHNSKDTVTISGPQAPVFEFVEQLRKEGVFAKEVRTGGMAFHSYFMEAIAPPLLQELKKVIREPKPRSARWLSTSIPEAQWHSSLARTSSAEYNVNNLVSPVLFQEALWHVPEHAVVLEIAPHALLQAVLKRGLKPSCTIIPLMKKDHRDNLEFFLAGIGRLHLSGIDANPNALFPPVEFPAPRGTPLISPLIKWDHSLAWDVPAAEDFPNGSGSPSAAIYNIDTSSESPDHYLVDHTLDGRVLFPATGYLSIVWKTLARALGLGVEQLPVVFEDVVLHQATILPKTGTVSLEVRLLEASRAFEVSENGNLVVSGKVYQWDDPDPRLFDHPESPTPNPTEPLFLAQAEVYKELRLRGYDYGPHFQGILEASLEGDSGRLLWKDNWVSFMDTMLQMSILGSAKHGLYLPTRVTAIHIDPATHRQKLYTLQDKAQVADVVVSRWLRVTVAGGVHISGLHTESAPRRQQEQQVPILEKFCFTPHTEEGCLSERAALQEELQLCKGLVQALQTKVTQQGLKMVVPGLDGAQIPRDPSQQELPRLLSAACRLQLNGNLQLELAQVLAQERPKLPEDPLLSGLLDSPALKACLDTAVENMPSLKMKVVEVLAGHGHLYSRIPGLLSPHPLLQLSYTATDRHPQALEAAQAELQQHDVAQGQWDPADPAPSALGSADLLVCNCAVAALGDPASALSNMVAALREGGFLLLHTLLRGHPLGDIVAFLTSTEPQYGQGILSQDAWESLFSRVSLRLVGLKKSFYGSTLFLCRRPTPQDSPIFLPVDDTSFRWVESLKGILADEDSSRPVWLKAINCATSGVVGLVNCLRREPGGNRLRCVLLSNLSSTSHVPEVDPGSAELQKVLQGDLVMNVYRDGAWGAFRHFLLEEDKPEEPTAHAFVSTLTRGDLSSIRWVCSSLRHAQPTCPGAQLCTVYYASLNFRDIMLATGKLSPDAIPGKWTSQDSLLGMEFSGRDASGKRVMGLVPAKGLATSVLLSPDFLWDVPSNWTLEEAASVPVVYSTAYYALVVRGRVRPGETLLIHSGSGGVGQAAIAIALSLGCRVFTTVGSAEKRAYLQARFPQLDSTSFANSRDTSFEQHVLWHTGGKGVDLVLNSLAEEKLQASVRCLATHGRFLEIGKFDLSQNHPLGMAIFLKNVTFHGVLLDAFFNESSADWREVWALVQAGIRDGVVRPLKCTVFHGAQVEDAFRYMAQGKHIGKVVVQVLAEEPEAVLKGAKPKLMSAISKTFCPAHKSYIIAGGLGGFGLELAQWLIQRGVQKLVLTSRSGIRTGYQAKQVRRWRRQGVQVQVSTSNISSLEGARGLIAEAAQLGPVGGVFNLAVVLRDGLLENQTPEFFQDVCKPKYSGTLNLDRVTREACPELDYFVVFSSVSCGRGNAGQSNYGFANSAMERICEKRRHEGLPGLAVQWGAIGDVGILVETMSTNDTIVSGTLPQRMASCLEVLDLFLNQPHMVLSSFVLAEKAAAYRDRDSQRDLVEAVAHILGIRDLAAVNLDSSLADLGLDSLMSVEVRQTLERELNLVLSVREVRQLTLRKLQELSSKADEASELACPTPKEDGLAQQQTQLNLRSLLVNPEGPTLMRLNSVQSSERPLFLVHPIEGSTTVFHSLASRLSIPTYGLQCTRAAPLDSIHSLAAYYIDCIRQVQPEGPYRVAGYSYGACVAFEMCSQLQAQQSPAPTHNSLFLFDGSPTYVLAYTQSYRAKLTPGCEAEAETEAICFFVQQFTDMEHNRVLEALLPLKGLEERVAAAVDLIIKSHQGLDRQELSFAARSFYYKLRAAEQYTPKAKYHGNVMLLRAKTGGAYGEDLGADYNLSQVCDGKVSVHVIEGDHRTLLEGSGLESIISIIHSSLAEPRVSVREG
rCAG binder = molecules binding r(CAG) RNA repeats | r(CAG) RNA repeat, TO-PRO-1 dye displacement fluorescence | inhibition, % at 3 µM | 370,000 tested, 1.3% active;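 active = inhibition above the plate cutoff, the mean of all test compounds on that plate plus 3 SD, cut at about 35% in these data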;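 note: 0% = DMSO alone and 100% = 100 µM mitoxantrone as full dye displacement; higher means more dye released from RNA so lower well fluorescence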
NR3A LBD binder = modulators (binders) of human NR3A ligand-binding domain. NR3A LBD differential scanning fluorimetry, Tm shift; 0% = protein alone, 100% = glycine-bound protein. Tm shift relative to glycine control, % at 25 µM. 340,000 tested, 2.5% active;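 active = melting temperature shift of at least 10% of the positive control shift, at one fixed dose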
NadD inh = blocks S. aureus nicotinate mononucleotide adenylyltransferase; 360,000 tested, 0.78% active; AID 602399; inhibition, % at 20 µM; purified NadD enzyme, colorimetric absorbance read-out; in the data active = inhibition above about 26%
The depositor's hits bear a star; · = no result shown. In the library only some 4.3% were active in any assay of this set; here they are far more common.

SMILES | FAS TE block | rCAG binder | NR3A LBD binder | NadD inh
N#C/C(=C\c1ccc(-c2ccccc2)cc1)c1nc(-c2ccco2)cs1 | 20 | 13 | 28* | 0
CC1CC(C)CN(CCCNC(=O)c2cc3c(=O)[nH]c4ccccc4c3n2C)C1 (centres undefined) | -5 | 6 | 1 | -5
CCOC(=O)c1cnc2ccc(C)cc2c1Sc1ccc(F)cc1 | 32 | -7 | 19* | 5
Nc1[nH]c(C(=O)c2ccccc2)c(-c2cc(F)ccc2Br)c1C(=O)NCCc1c[nH]c2ccccc12 | · | 13 | · | ·
Cn1nc(OC(=O)Nc2cccc(Cl)c2)cc1C(F)(F)F | 4 | 5 | 15* | -2
CC(=O)Nc1cccc(-c2csc(Nc3ccc(C)cn3)n2)c1 | -1 | 3 | 27* | 2
Cc1ccc(-n2nc3c(c2NC(=O)C(C)(C)C)CSC3)c(C)c1 | -8 | 6 | -20 | 7
O=C(Nc1cc(Cl)ccc1F)C1CCCN1S(=O)(=O)c1cccc2cccnc12 (centres undefined) | · | 1 | · | ·
Nc1c(-c2cccs2)cnc2c(-c3ccc(F)cc3)cnn12 | 8 | 14 | 30* | -6
Cn1nnc2cc(NC(=O)Nc3cccc(Cl)c3)ccc21 | -1 | 3 | 27* | 3
COc1ccc(C(=O)C2(C(=O)NCc3ccccc3)CC(c3ccccc3C(F)(F)F)=NO2)cc1 (centres undefined) | · | 5 | · | ·
CC[C@H](CCCc1ccccc1OC)CCS(=O)(=O)N(C)C | · | 0 | · | ·
O=C(CCCN1C(=O)/C(=C/c2cccs2)SC1=S)Nc1ccccc1O | -2 | 8 | 10* | -2
COc1ccc(Cc2c(C3CCCCC3)nc3ccc(C)cn23)c(C)c1 | · | 5 | · | ·
O=C(/C=C/c1cccc(C(F)(F)F)c1)Nc1cccc(C(F)(F)F)c1 | 35 | 5 | 14* | -4
CC(C)(C)c1ccc(-c2cn(C[C@H](Cc3ccccc3)n3c(=O)c4ccccc4n3Cc3ccccc3)nn2)cc1 | · | 8 | · | ·
Cn1nccc1C(=O)NC1CCCc2c1cnn2-c1ccc(C(C)(C)C)cc1 (centres undefined) | 7 | -11 | 16* | -2
O=C(Nc1ccc(F)cc1)N[C@@H]1C[C@@H]2O[C@H](CO)CC[C@@H]2O[C@@H]1CCc1ccc(C2=CCCC2)cc1 | · | 4 | · | ·
COC(=O)C1CN(Cc2ccc(F)cc2)CCS(=O)(=O)N1Cc1cn(Cc2ccc(C)cc2)nn1 (centres undefined) | · | 2 | · | ·
CCCCNC(=O)C[C@@H]1C(=O)N2CCCC3=C2[C@@]1(C(=O)OC)CCCC3 | · | 2 | · | ·
O=C(Nc1ccc(CN2CCCCC2)cc1)Nc1ccccc1Cl | -8 | 2 | 1 | -3
Cc1ccc(C2CC(=O)Oc3cc(C)c(Br)c(C)c32)cc1 (centres undefined) | 24 | 3 | 18* | -1
COc1cccc(-c2cc(N)nn2C(=O)Nc2ccc(Cl)cc2)c1 | 7 | 19 | 27* | -4
CCCOC(=O)c1ccc(Oc2cn[nH]c2-c2ccc(OC)cc2O)cc1 | -212 | 13 | 17* | -5
COCCN(C)Cc1nc(C(c2ccccc2)c2ccccc2)no1 | -5 | -7 | 0 | 0
SMILES | FAS TE block | rCAG binder | NR3A LBD binder | NadD inh
O=C(C1CCCN(S(=O)(=O)c2ccc(F)cc2)C1)N1CCN(Cc2ccccc2)CC1 (centres undefined) | · | 1 | · | ·
COc1ccc(Nc2nc(-c3cccc([N+](=O)[O-])c3)nc3ccccc23)c(OC)c1 | 9 | 2 | 21* | -1
O=C(c1cc2nc(-c3cccs3)cc(C(F)(F)F)n2n1)N1CCCc2ccccc21 | 26 | -3 | 2 | 9
O=C(O)C1=CC[C@@H](c2ccc(Cl)cc2)N(S(=O)(=O)c2ccc(Cl)cc2)[C@H]1c1cccc(Cl)c1 | 27 | 14 | -14 | 11
COc1ccc(OC)c(NC(=O)COC(=O)Cc2ccc(-c3ccccc3)cc2)c1 | 30 | 8 | -11 | 7
Nc1ccc(-c2nc3c(Cl)cc(N)cc3[nH]2)cc1 | -4 | 6 | 10* | 27
COc1ccc(NC(=O)c2cn(-c3ccccc3)nc2-c2cc3ccccc3o2)cc1 | 33 | 4 | 11* | 1
CCCCn1c(O)c(/C=C2\C=NN=C2c2ccccc2)sc1=S | -49 | 3 | 26* | 2
CCOc1nc2ccccc2nc1NS(=O)(=O)c1ccccc1 | -6 | 6 | 1 | -2
Cc1ccc(C(=O)N2CCCC2)cc1S(=O)(=O)Nc1ccccc1 | -7 | -1 | -17 | -1
O=C(Nc1cccc([N+](=O)[O-])c1)Nc1ccc2c(c1)OCCO2 | 41 | 10 | 29* | -10
CCOC(=O)C1CSCCS(=O)(=O)N1Cc1ccccc1F (centres undefined) | · | -2 | · | ·
CCOc1ccc(-n2c(SCC(=O)Nc3cccc4ccccc34)nnc2-c2ccco2)cc1 | · | 6 | · | ·
Cc1ccc(-n2c(SCC(=O)Nc3ccc(S(=O)(=O)Nc4cc(C)nc(C)n4)cc3)nnc2-c2ccncc2)cc1 | · | 30 | · | ·
O=C(O)c1ccn[nH]1 | -4 | · | -1 | -5
